Source: PubChem BioAssay (NCATS)
Values joined by “and” are separate entries in the source; they are usually repeats but may differ in a detail not shown here. Equal entries are not always repeated. Inconclusive results are not listed. Active and inactive are the calls of the source. Calls come from the whole dose curve; as a rule, active = well fitted curve in the direction sought with a large enough effect; inconclusive = small, poorly fitted or top-dose-only effect, or another doubt; inactive = no such curve, though single readings can be large; an effect the other way counts as inactive or inconclusive.

Columns and labels:
[1] = biological target: Cellular tumor antigen p53 (Homo sapiens) (UniProt P04637); assay: Primary qHTS for small molecule compounds that upregulate eGFP-tagged delta133p53alpha (in N-terminal) cells. (AID 2060322); details: NCI-H358 eGFP-delta133p53alpha fluorescence, 24 h; activation: active compounds read high; note: nearly all actives have a fitted effect of over 75% in size; note: potency is the fitted concentration of half-maximal effect;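 for activation: 0% = DMSO vehicle and 100% = reference activator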
Chain of Cellular tumor antigen p53 (Homo sapiens) (P04637 whole entry, looked up): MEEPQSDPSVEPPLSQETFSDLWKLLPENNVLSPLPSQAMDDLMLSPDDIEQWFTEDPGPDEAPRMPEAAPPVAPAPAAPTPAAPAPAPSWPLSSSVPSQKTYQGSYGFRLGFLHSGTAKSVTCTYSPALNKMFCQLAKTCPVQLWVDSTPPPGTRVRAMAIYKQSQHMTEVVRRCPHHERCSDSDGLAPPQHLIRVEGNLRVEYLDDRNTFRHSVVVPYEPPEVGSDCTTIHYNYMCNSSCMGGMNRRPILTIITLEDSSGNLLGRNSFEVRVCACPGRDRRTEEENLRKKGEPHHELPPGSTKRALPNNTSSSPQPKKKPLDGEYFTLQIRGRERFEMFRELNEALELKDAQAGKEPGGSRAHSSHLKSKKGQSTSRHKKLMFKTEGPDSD
Summary of the method: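 NCI-H358 cells pre-induced 24 h with 10 ng/ml doxycycline to express N-terminal eGFP-delta133p53alpha, then dosed 24 h at 37C without doxycycline; fixed, Hoechst-stained, GFP intensity by laser scanning cytometry, normalized to DMSO (0%) and 57.5 uM 5-azacytidine (100%).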

[2] = biological target: Aldehyde dehydrogenase, mitochondrial (Homo sapiens) (UniProt P05091); assay: qHTS for Inhibitors of the Aldehyde Dehydrogenase Family (ALDH2) Primary screen (AID 2061308); details: ALDH2 enzyme inhibition qHTS, 1536-well; series mostly up to 56 µM;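 note: plate controls were vehicle for no effect and reference inhibitor for full effect; nearly all actives have a fitted effect of over 55% in size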
[3] = biological target: Retinaldehyde dehydrogenase 3 (Homo sapiens) (UniProt P47895); assay: qHTS for Inhibitors of the Aldehyde Dehydrogenase Family (ALDH1A3) Primary screen (AID 2061315); details: ALDH inhibition qHTS; series mostly up to 56 µM;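 note: plate controls were DMSO vehicle for no effect and reference inhibitor for full effect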
[4] = BET inhibitor-based combinations targeting novel dependencies in MECOM-rearranged (r) AML: OCI-AML3 cell line (AID 2202232); details: CellTiter-Glo luminescence, 48 h; Potency: OCI-AML3 viability; series mostly up to 46 µM; note: potency is the fitted concentration of half-maximal effect; nearly all actives have a fitted effect of over 35% in size
Summary of the method: (§1)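 500 cells/well; 11-pt dose curve; 48 h, standard incubator; CellTiter-Glo luminescence after 15 min RT; DMSO/empty-well normalization; AUC plus Z-AUC (mean-centered within each line).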

[5] = BET inhibitor-based combinations targeting novel dependencies in MECOM-rearranged (r) AML: MV-4-11 cell line (AID 2202233); details: MV-4-11 AML viability, CellTiter-Glo luminescence, 48 h; series mostly up to 46 µM; note: potency is the fitted concentration of half-maximal effect; nearly all actives have a fitted effect of over 45% in size
Summary of the method: (§2)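 Cells were plated at 500 per well and exposed to each drug across an 11-point dose range for 48 hr at standard incubator conditions. Viability was read by CellTiter-Glo luminescence, and activity was expressed as AUC and per-cell-line Z-transformed AUC.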

[6] = BET inhibitor-based combinations targeting novel dependencies in MECOM-rearranged (r) AML: HNT-34 cell line (AID 2202234); details: HNT-34 AML viability, CellTiter-Glo luminescence, 48 h; series mostly up to 46 µM; note: nearly all actives have a fitted effect of over 35% in size; note: potency is the fitted concentration of half-maximal effect
Summary of the method: as §2

[7] = BET inhibitor-based combinations targeting novel dependencies in MECOM-rearranged (r) AML: UCSD-AML1 cell line (AID 2202235); details: UCSD-AML1 AML cells viability, CellTiter-Glo, 48 h; series mostly up to 46 µM; note: nearly all actives have a fitted effect of over 40% in size; note: potency is the fitted concentration of half-maximal effect
Summary of the method: as §2

[8] = BET inhibitor-based combinations targeting novel dependencies in MECOM-rearranged (r) AML: AML-191 cell line (AID 2202236; note: nearly all actives have a fitted effect of over 35% in size; note: potency is the fitted concentration of half-maximal effect); details: AML-191 viability, CellTiter-Glo luminescence, 48 h; series mostly up to 46 µM
Summary of the method: as §1

[9] = BET inhibitor-based combinations targeting novel dependencies in MECOM-rearranged (r) AML: AML-194 cell line (AID 2202237; note: nearly all actives have a fitted effect of over 40% in size; note: potency is the fitted concentration of half-maximal effect); details: AML-194 (MECOM-r AML) viability, CellTiter-Glo, 48 h; series mostly up to 46 µM
Summary of the method: as §1

[10] = BET inhibitor-based combinations targeting novel dependencies in MECOM-rearranged (r) AML: SET-2 cell line (AID 2202231); details: SET-2 AML cells viability, CellTiter-Glo luminescence, 48 h; viability: active compounds read low, concentration not given here;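 note: plate controls were DMSO treated cells for no effect and wells without cells for full effect; nearly all actives have a fitted effect of over 35% in size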
Summary of the method: as §1

CCc1nc(C(N)=O)c(Nc2ccc(N3CCC(N4CCN(C)CC4)CC3)c(OC)c2)nc1NC1CCOCC1
inactive: activation [1] -44.7% | Potency [2] | Potency [3]
active: Potency [4] 5.9 µM | Potency [5] 0.059 µM | Potency [6] 1.48 µM | Potency [7] 2.63 µM | Potency [8] 2.63 µM | Potency [9] 3.32 µM

Cc1cc2c(F)c(Oc3ncnn4cc(OCC(C)OC(=O)C(C)N)c(C)c34)ccc2[nH]1 (stereo not given)
inactive: activation [1] -1.79% | Potency [2] | Potency [3]
active: Potency [4] 11.8 µM | Potency [5] 11.8 µM

COc1ccc2c(c1)CC[C@@H](CN(C)CC(=O)O)[C@H]2c1ccccc1
inactive: activation [1] -11.9% | Potency [2] | Potency [3] | viability [10] 116% | Potency [7] | Potency [8] | Potency [9]

CC(=O)c1c(C)c2cnc(Nc3ccc(N4CCNCC4)cn3)nc2n(C2CCCC2)c1=O
active: Potency [4] 20.9 µM | Potency [5] 6.61 µM | Potency [6] 16.6 µM | Potency [7] 13.2 µM | Potency [8] 16.6 µM | Potency [9] 14.8 µM
inactive: activation [1] 46.5% and -19.6% | activity change, negative = inhibition [2] 10.9% [at 5.59 µM] | activity change, negative = inhibition [3] -7.36% [at 5.59 µM]

CNC(=O)c1cc(Oc2ccc(NC(=O)Nc3ccc(Cl)c(C(F)(F)F)c3)c(F)c2)ccn1
active: Potency [4] 2.63 µM | Potency [5] 0.59 µM | Potency [6] 10.5 µM | Potency [8] 9.34 µM
inactive: activation [1] 8.41% | Potency [2] | Potency [3]

Cn1cnc2c(F)c(Nc3ccc(Br)cc3Cl)c(C(=O)NOCCO)cc21
inactive: activation [1] 24.1% | Potency [2] | Potency [3]
active: Potency [4] 0.0295 µM

Cc1c(C)n(Cc2ccc(-c3ccccc3C(=O)O)cc2)c2ccc(C(=O)N[C@@H](C)c3ccc([N+](=O)[O-])cc3)cc12
inactive: activation [1] 21.3% and -1.79% | Potency [2] | Potency [3] | viability [10] 111% | Potency [6] | Potency [7] | Potency [8] | Potency [9]

Nc1ccn([C@@H]2O[C@H](CO)[C@@H](O)C2(F)F)c(=O)n1
active: Potency [4] 0.0105 µM | Potency [5] 0.0059 µM | Potency [6] 0.0372 µM | Potency [7] 0.0186 µM | Potency [8] 0.0132 µM | Potency [9] 0.0209 µM
inactive: activation [1] -26.8% and -6.68% | Potency [2] | Potency [3]

CC(C)n1nc(-c2ccc3oc(N)nc3c2)c2c(N)ncnc21
inactive: activation [1] 5.06% and 13.4% | Potency [2] | Potency [3]
active: Potency [4] 0.417 µM | Potency [5] 0.0372 µM | Potency [7] 0.0118 µM

Cc1c(NC(=O)c2cc(C(N)=O)nc3cc(F)ccc23)c(C(F)(F)F)nn1Cc1ccc(C#N)cc1
inactive: activation [1] 14.3% | Potency [2] | Potency [3] | viability [10] 101% | Potency [7]

CCN1CCC(n2cc(CNc3cc(Cl)c4ncc(C#N)c(Nc5ccc(F)c(Cl)c5)c4c3)nn2)CC1
inactive: Potency [2] | Potency [3] | Potency [7]
active: Potency [1] 16.9 µM | Potency [4] 16.6 µM | Potency [5] 20.9 µM

Cc1ccc(-c2ccc3c(ccc4sc5c(c43)NC[C@@H](C)NC5=O)n2)cn1
active: Potency [4] 18.6 µM | Potency [5] 20.9 µM | Potency [6] 26.3 µM | Potency [8] 26.3 µM | Potency [9] 26.3 µM
inactive: activation [1] 8.04% | Potency [2] | Potency [3]

O=C(CC12CC3CC(CC(C3)C1)C2)Nc1cccc2nc(NCCNCCO)ccc12
inactive: activation [1] 11.8% and 6.68% | Potency [2] | Potency [3] | viability [10] 114% | Potency [8]

CC(C)(O)CC(=O)NCCn1ccc2ncnc(Nc3ccc(Oc4cccc(C(F)(F)F)c4)c(Cl)c3)c21
active: Potency [1] 24.3 µM | Potency [4] 16.6 µM | Potency [5] 13.2 µM | Potency [6] 14.8 µM | Potency [7] 14.8 µM | Potency [8] 16.6 µM
inactive: Potency [2] | Potency [3]

C[C@H](c1ccc(F)cc1CCCC(=O)O)N(c1cc(F)ccc1F)S(=O)(=O)c1ccc(Cl)cc1
inactive: activation [1] -2.61% and 2.68% | Potency [2] | Potency [3] | viability [10] 113% | Potency [7] | Potency [9]

O=C(C1CC1)N1CC[C@@H](Cc2n[nH]c(=O)n2-c2ccc(-c3ccc4occc4c3)cc2)C1
inactive: activation [1] -2.33% and -15.1% | Potency [2] | Potency [3] | viability [10] 95.8% | Potency [7] | Potency [8] | Potency [9]

CN(C)c1ccc(C2Nc3ccc4ccccc4c3C3=C2C(=O)CC(C)(C)C3)cc1Br (stereo not given)
inactive: activation [1] 5.76% and 26.3% | Potency [2] | Potency [3] | viability [10] 107% | Potency [7] | Potency [8]
